Measured values from PubChem BioAssay.
Unmarked numbers belong to inactive results. The source made the active and inactive calls.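 How the source made its calls, unless noted: active means viability loss from added drug above about 55%, and viability with drug at most 40%, in both replicates (limit read from the data, passing the limit was not always enough); inconclusive means both conditions met in only one replicate; inactive means neither replicate meets both conditions.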

Assay: growth inhibitors of H69AR lung tumor, primary screen, human, duplicate replicates (AID 580;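 active means viability at or under a set limit in both replicates, limit being median viability minus 3 SD, cut at about 48% in these data, passing the limit was not always enough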;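 further: 100% = mean luminescence of untreated wells and 0% = no signal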)
Conditions: H69AR lung tumor cells viability, ATP luminescence, 72 h; at 10 µM; stronger effect = lower value

SMILES | viability
CCc1cc(=O)n2[nH]c(C)c(-c3ccccc3OC)c2n1 | 100%
Cc1ccc(CSc2nc3c(c(=O)[nH]2)CCC3)cc1 | 93.1%
CN(CCNS(=O)(=O)c1ccc2c(c1)oc(=O)n2C)Cc1ccccc1 | 98.1%
COc1ccc(-c2nnc(SCC(=O)NC(C)c3ccccc3)o2)cc1 (configuration not stated) | 100%
CCOc1ccc(Cn2nnc(C(=O)Nc3cc(C)cc(C)c3)c2N)cc1 | 86.2%
CCCCCn1c(CN2CCN(C(=O)c3ccco3)CC2)nc2c1c(=O)n(C)c(=O)n2C | 77.5%
CCN1CCN(Cc2ccc(NC(=O)Nc3ccccc3)cc2)CC1 | 88.7%
CCCN(CCC)C(=O)c1c(C)[nH]c(C(=O)OCC)c1C | 81.4%
COc1cccc(C2CC(c3c(Cl)cccc3Cl)n3nc(N)nc3N2)c1 (configuration not stated) | 83.6%
Cc1c(C(=O)OCc2ccccc2)[nH]c2c1C(=O)CC(c1ccco1)C2 (configuration not stated) | 6.48% (active)
Cn1c(=O)c2c(nc(SCCOc3ccc4ccc(=O)oc4c3)n2C)n(C)c1=O | 104%
COc1ccc(NC(=O)CN(c2cc(C)cc(C)c2)S(=O)(=O)c2c(C)noc2C)cc1OC | 88.2%
CCOc1ccc(N2CC(C(=O)Nc3ccccc3OC)CC2=O)cc1 (configuration not stated) | 95.7%
CC(C)CNc1oc(-c2ccc(F)cc2)nc1C#N | 94.2%
O=C(Nc1nnc(N2CCCCCC2)s1)c1cc(-c2ccc(Br)cc2)on1 | 99.6%
Cc1ccc(N=Cc2ccc[nH]2)c(O)c1 | 81.9%
CCCOC(=O)c1[nH]c2c(c1C)C(=O)CC(c1cc(OC)c(OC)c(OC)c1)C2 (configuration not stated) | 74.2%
C=CCSc1nc2sc(C)c(C)c2c(=O)[nH]1 | 90.7%
O=C(c1ccc(Br)cc1)N1CCN(S(=O)(=O)c2ccccc2)CC1 | 92.6%
CN(C(=O)c1ccco1)c1nnc(C23CC4CC(CC(C4)C2)C3)s1 | 75.9%
COc1ccc(-c2nc3c(n2O)CCC/C3=N\O)cc1 | 86.5%
CC1CCC(NC(=O)C2(C)CCC(=O)N2Cc2cccnc2)CC1 (configuration not stated) | 78.6%
Cc1cnc(NC(=O)CSc2nnc(COc3c(C)cccc3C)o2)s1 | 87.1%

Assay: reversal of MRP1-mediated doxorubicin resistance, pilot screen, H69AR cells, doxorubicin co-treatment (AID 601)
Conditions: H69AR cells + 2 uM doxorubicin, CellTiter-Glo, 72 h; at 10 µM; stronger effect = higher value

SMILES | differential viability (reversal) [%]
Nc1nc(N2CCCCC2)nc(N(c2ccccc2)c2ccccc2)n1 | -4.36
O=C1c2ccccc2C(Nc2cccnc2)N1Cc1ccccc1Cl (configuration not stated) | -16
CCN1CCN(c2nc3c(c(=O)[nH]c(=O)n3C)n2CCSc2nc3ccccc3s2)CC1 | -8.44
COc1cc(C(O)c2nc3ccccc3n2C)cc(OC)c1OC (configuration not stated) | 9.33
CCOC(=O)N1CCC(Nc2nc3ccccc3n3cnnc23)CC1 | 5.21
COc1ccc(C2C(C(C)=O)=C(C)N=c3s/c(=C/c4ccc5c(c4)OCO5)c(=O)n32)cc1 (configuration not stated) | 17.7
CCOC(=O)C1=C(C)N(C)C(=O)NC1c1ccccc1OC (configuration not stated) | 64.2
CCCCS(=O)(=O)NC1=NCN(CCOC(=O)c2ccccc2)CN1 | 14.3
COc1ccc(-n2c(Cc3cccn3C)nnc2SCC(=O)Nc2cccc(Cl)c2)cc1 | -2.28
CCC1CCCCN1C(=O)CSc1nnc(-c2ccc(OC)cc2)o1 (configuration not stated) | -6.46
COc1ccc(N(CC(=O)Nc2ccc3c(c2)OCO3)S(=O)(=O)c2c(C)nn(C)c2C)cc1 | 13.8
CCOc1ccc(C2CC(c3ccccc3C)n3nc(N)nc3N2)cc1 (configuration not stated) | -14.3
Cc1cc(N)n2nc(-c3ccccc3)cc2n1 | 11.5
CCCCCn1c(CCNC(=O)CCC)nc2ccccc21 | 5.08
O=C(c1ccc2c(c1)OCCO2)N1CCCCC1 | -1.2
O=C(NCCc1c[nH]c2ccccc12)c1cnc2n(c1=O)CCS2 | -5.14
CCc1cc(=O)n2[nH]c(C)c(-c3ccccc3OC)c2n1 | 5.22
Cc1ccc(CSc2nc3c(c(=O)[nH]2)CCC3)cc1 | 17.8
CN(CCNS(=O)(=O)c1ccc2c(c1)oc(=O)n2C)Cc1ccccc1 | 10.2
COc1ccc(-c2nnc(SCC(=O)NC(C)c3ccccc3)o2)cc1 (configuration not stated) | 5.95

SMILES | differential viability (reversal) [%]
CCOc1ccc(Cn2nnc(C(=O)Nc3cc(C)cc(C)c3)c2N)cc1 | 7.9
CCCCCn1c(CN2CCN(C(=O)c3ccco3)CC2)nc2c1c(=O)n(C)c(=O)n2C | 27.9
CCN1CCN(Cc2ccc(NC(=O)Nc3ccccc3)cc2)CC1 | -0.57
CCCN(CCC)C(=O)c1c(C)[nH]c(C(=O)OCC)c1C | -12.4
COc1cccc(C2CC(c3c(Cl)cccc3Cl)n3nc(N)nc3N2)c1 (configuration not stated) | 4.33
Cc1c(C(=O)OCc2ccccc2)[nH]c2c1C(=O)CC(c1ccco1)C2 (configuration not stated) | -2.23
Cn1c(=O)c2c(nc(SCCOc3ccc4ccc(=O)oc4c3)n2C)n(C)c1=O | 14.3
COc1ccc(NC(=O)CN(c2cc(C)cc(C)c2)S(=O)(=O)c2c(C)noc2C)cc1OC | 14.6
CCOc1ccc(N2CC(C(=O)Nc3ccccc3OC)CC2=O)cc1 (configuration not stated) | 9.71
CC(C)CNc1oc(-c2ccc(F)cc2)nc1C#N | 1.69
O=C(Nc1nnc(N2CCCCCC2)s1)c1cc(-c2ccc(Br)cc2)on1 | 13.1
Cc1ccc(N=Cc2ccc[nH]2)c(O)c1 | -14.5
CCCOC(=O)c1[nH]c2c(c1C)C(=O)CC(c1cc(OC)c(OC)c(OC)c1)C2 (configuration not stated) | 9.54
C=CCSc1nc2sc(C)c(C)c2c(=O)[nH]1 | 9.9
O=C(c1ccc(Br)cc1)N1CCN(S(=O)(=O)c2ccccc2)CC1 | -2.33
CN(C(=O)c1ccco1)c1nnc(C23CC4CC(CC(C4)C2)C3)s1 | -0.595
COc1ccc(-c2nc3c(n2O)CCC/C3=N\O)cc1 | 5
CC1CCC(NC(=O)C2(C)CCC(=O)N2Cc2cccnc2)CC1 (configuration not stated) | -8.95
Cc1cnc(NC(=O)CSc2nnc(COc3c(C)cccc3C)o2)s1 | -6.84
